Molecules are shown by their SMILES. Screen size: about 300,000 compounds; about 2,700 (0.9%) were called active.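 How the source made its calls: active means mean inhibition of at least 30% with at least half of replicates also reaching 30%; inconclusive means no clear call, values can overlap the other calls; inactive means the rest.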 Shown is part of a subset that was picked to be rich in actives.

For the assay, the target named is Golgi-associated PDZ and coiled-coil motif-containing protein (Homo sapiens) (UniProt Q9HD26). The experiment in a line: untagged CAL PDZ binding inhibitors, primary screen, biochemical, fluorescence polarization, HTS (AID 602252).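 Further: 0% = DMSO neutral control and 100% = excess unlabeled competitor peptide PRC23.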 The note with it: purified CAL PDZ, TMR-peptide fluorescence polarization, 1 h; at 24.9 µM; hits give high values. A general note: Fluorescence polarisation rises when a labelled molecule tumbles more slowly, as on binding a larger partner.
Turning to `Cc1ccnc(-n2c(C)cc(/C=C3\C(=O)NC(=S)N(C)C3=O)c2C)c1`, the inhibition was -1.9% (inactive). Consider `CCOC(=O)C1(c2ccccc2)CCN(CC(O)c2ccc(NC(C)=O)cc2)CC1` (stereo not given), for which the inhibition is -0.121% (inactive). The value for `Cc1cc(C=C2C(=O)NC(=O)NC2=O)c(C)n1-c1ccncc1` was 49.2% (active). On to `Cc1ccc(-n2c(O)c(C=NCC3CCCO3)c(=O)[nH]c2=O)c(C)c1` (stereo not given), for which the inhibition is 62.7% (active). For `O=C(c1ccccc1)C(O)(CN1CCCCC1)c1ccccc1` (stereo not given), the inhibition was -5.06% (inactive). As for `CC(=O)OC1C2(CC3N4C(=O)C5(CO)SSC4(CC31O)C(=O)N5C)OC(C)C(C)(C)C2=O` (stereo not given), the inhibition is 1.68% (inactive). For `CC=C(C)C(=O)OC1CCN2CC=C(COC(=O)C(O)(C(C)OC)C(C)(C)O)C12` (stereo not given), the inhibition was -2.7% (inactive). Consider `COc1ccccc1-n1c(O)c(C=NC2CC2)c(=O)[nH]c1=O`, for which the inhibition was -5.85% (inactive). For the molecule `Cc1ccc(-n2c(C)cc(/C=C3\C(=O)NC(=O)N(C)C3=O)c2C)cc1C`, the inhibition is 0.186% (inactive). Consider `CCOC(=O)CC(SP1(=S)OCC2(CCCCO2)C(C2CCCCO2)O1)C(=O)OCC` (stereo not given), for which the inhibition is 0.015% (inactive). The value for `CCC(C)(O)C(=O)OC1C(=O)OC2CC3C(C)=CC(=O)C(O)C3(C)C3C4(O)OCC23C1C(C)C4O` (stereo not given) was -3% (inactive).

For `CC1C(=O)OC2CCN3CC=C(COC(=O)C(C)(O)C1(C)O)C23` (stereo not given), the inhibition was 56.3% (active).

For `CC(=NCC1CCCO1)c1c(O)n(-c2ccccc2)c(=O)[nH]c1=O` (stereo not given), the inhibition was -0.888% (inactive). Regarding `COC1C(O)C(C)OC(OC2CCC3(C=O)C(CCC4C3CCC3(C)C(C5=CC(=O)OC5)CCC43O)C2)C1O` (stereo not given), the inhibition is -0.006% (inactive). With `CC12CCC(O)CC1CCC1C2CCC2(C)C(C(=O)CC(O)C(F)(F)F)CCC12` (stereo not given), the inhibition is -6.37% (inactive).

What is called inhibition is the drop in the measured response relative to a control, in per cent.

These data come from PubChem BioAssay AID602252 (Broad Institute, 2012).
